# According to PubChem BioAssay AID1851 (National Center for Advancing Translational Sciences (NCATS), 2009):
# Hit rate of the full screen: of about 16,000 compounds, about 4,000 (25%) were called active. About 26% were inconclusive and are not listed. Calls follow the shape of the dose curve; as a rule, active = well fitted curve in the direction sought with a large enough effect; inconclusive = small, poorly fitted or top-dose-only effect, or effect the other way; inactive = no such curve, though single readings can be large or run the other way. The list is a sample of the results.
# Target: Cytochrome P450 2C9 (Homo sapiens) (UniProt P11712)
# Sequence (P11712 whole entry, looked up): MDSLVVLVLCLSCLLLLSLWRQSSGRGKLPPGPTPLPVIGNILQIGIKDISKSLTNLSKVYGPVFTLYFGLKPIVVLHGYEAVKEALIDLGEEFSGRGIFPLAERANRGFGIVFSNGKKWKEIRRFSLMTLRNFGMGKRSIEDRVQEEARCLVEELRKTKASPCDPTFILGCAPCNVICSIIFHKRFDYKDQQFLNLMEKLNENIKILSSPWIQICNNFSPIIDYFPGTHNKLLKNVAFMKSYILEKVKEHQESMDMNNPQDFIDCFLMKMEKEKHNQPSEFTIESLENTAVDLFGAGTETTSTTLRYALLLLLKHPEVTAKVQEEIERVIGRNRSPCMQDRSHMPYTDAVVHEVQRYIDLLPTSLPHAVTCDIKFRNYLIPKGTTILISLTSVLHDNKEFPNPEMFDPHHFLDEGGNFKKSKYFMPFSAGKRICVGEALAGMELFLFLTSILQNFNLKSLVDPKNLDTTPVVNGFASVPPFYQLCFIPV
# Test: Cytochrome panel assay with activity outcomes
# Settings: recombinant CYP, pro-luciferin dealkylation, luminescence, p450-cyp2c9; series mostly up to 57.1 µM
# % is scaled to controls: 0 for no effect and ±100 for the full control effect.
SMILES,AC50,"activity, negative = inhibition"
CCCCOC(OCCCC)[C@H](O)CSc1ccc2ccccc2c1,2 µM (active),
O=C(C(Cc1ccccc1)N1C(=O)C2C3CCC(C3)C2C1=O)N1CCCCC1 (stereo unspecified),inactive,
CN(Cc1ccco1)c1nc(-c2cccnc2)nc2ccccc12,,-8.92% [at 2.29 µM] (inactive)
Cc1ccc(C)c(NC(=O)Cn2c([N+](=O)[O-])cnc2C)c1,inactive,
Cc1cc(C)c(C#N)c(Oc2ccc(F)cc2)n1,inactive,
N#CCCn1c(=O)c(CCc2ccccc2)nc2cnc(OCc3ccccc3)nc21,15.8 µM (active),
CN1CCN(c2ncc3nc(-c4ccc(F)cc4)c(=O)n(C4CC4)c3n2)CC1,12.6 µM (active),
CN(c1ccccc1)c1nc(-n2ccnc2)nc(-n2ccnc2)n1,0.282 µM (active),
CC(NC(=O)OCc1ccccc1)C(=O)NCC1CCCO1 (stereo unspecified),inactive,
FC(F)(F)c1ccccc1-c1cncnc1Nc1ccccc1,,-0.414% [at 2.29 µM] (inactive)
O[C@@H](COc1cccc2ccccc12)CN1CCOCC1,,5.45% [at 11.4 µM] (inactive)
CCCC[C@@H]1C[C@H]1C(NC(=O)c1cccnc1)c1ccc(Cl)cc1 (stereo partly specified),12.6 µM (active),
CC(C)(Oc1ccc(CCNC(=O)c2ccc(Cl)cc2)cc1)C(=O)O,,-6.71% [at 25.6 µM] (inactive)
Clc1ccccc1-c1cc(NCCN2CCOCC2)ncn1,,16.8% [at 2.29 µM] (inactive)
CCOC(=O)N1CCN(C(=O)c2ccc3nc(N4CCC(C)CC4)sc3c2)CC1,2.51 µM (active),
Cc1ccc(C2C(=O)N(C3CCCC3)CC(=O)N2CC2COc3ccccc3O2)cc1 (stereo unspecified),11.2 µM (active),
C=C(C)[C@@H]1CC=C(C(=O)O)CC1,inactive,
CN(C)C(=N)N=C(N)N,,-10% [at 25.6 µM] (inactive)
COCCSc1nnc(NC(=O)C(C)(C)C)s1,inactive,
CC1(C)O[C@H]2[C@@H](c3[nH]nc4c(=O)[nH]c(=O)[nH]c34)OC[C@H]2O1,,5.4% [at 11.4 µM] (inactive)
O=C(O)[C@H]1C[C@@H](CP(=O)(O)O)CCN1,inactive,
NC(=O)c1cccc(N)c1,12.6 µM (active),
Cn1c(=O)c(-c2ccc(Cl)cc2)nc2cnc(Nc3ccccc3)nc21,inactive,

SMILES,AC50,"activity, negative = inhibition"
O=C(c1ccco1)N1CCC2(CC1)CN(c1ccc(-c3ccccc3)cc1)C2,inactive,
CNc1ncncc1-c1ccc(C(=O)N(C)C)cc1,,-6.73% [at 2.29 µM] (inactive)
CO[C@@H]1/C=C\CC(=O)N[C@@H](C)C(=O)OC[C@@H](OC)[C@H](C)/C=C\CC(=O)OC[C@H]1C,,9.15% [at 11.4 µM] (inactive)
Cc1ccc(NS(=O)(=O)c2cc(C(=O)N3CCc4ccccc4C3)ccc2Cl)cc1,2.51 µM (active),
CC(=O)Nc1c(I)c(C(=O)N[C@H]2[C@@H](O)[C@H](O)[C@H](CO)O[C@@H]2O)c(I)c(N(C)C(C)=O)c1I,inactive,
O=C(c1ccccc1)[C@H](Nc1ccc2ccccc2c1)c1ccccc1,,-6.81% [at 11.4 µM] (inactive)
O=S(=O)(c1ccccc1)N1CCC2(CC1)CN(c1ncccn1)C2,inactive,
N#Cc1cccc(-c2nc(NCc3ccccc3)c3ccccc3n2)c1,,-29.7% [at 2.29 µM] (inactive)
CC(=O)N1CCC2(CCN(Cc3ccccc3)CC2)CC1,inactive,
COc1cccc(NC(=O)COC(=O)c2nc3nccc(C)n3n2)c1,inactive,
Cc1nc(SCC(=O)Nc2c(C)nn(C)c2C)c2cnn(-c3ccccc3)c2n1,2.51 µM (active),
CC(C)=CCC/C(C)=C/CO/N=C1/C[C@@H](O)[C@@H](O)[C@@H]2[C@@H]3C(=O)N(C(C)(C)C)C(=O)[C@H]3CC[C@@H]12,,-9.91% [at 11.4 µM] (inactive)
CCCCOc1ccc(C(=O)NCc2ccco2)cc1,10 µM (active),
Cn1c(=O)c2[nH]c(CCCc3ccc([N+](=O)[O-])cc3)nc2n(C)c1=O,,1.93% [at 11.4 µM] (inactive)
CCSc1nc2ccccc2n1C(=O)/C=C\c1ccc(OC)c(OC)c1,1.58 µM (active),
COc1ccc2[nH]cc(CCNc3nc(-c4ccc(N(C)C)cc4)nc4ccccc34)c2c1,0.398 µM (active),
CN=C1N[C@H](c2ccccc2)N(c2ccccc2)S1,inactive,
NC(=O)C1CCN(C(=O)OCc2ccccc2)CC1,inactive,
Cc1cc(-c2n[nH]c(=S)o2)c(C)n1-c1ccccc1,12.6 µM (active),
COc1ccc(CN[C@H](C)C(=O)O)cc1,,12.3% [at 11.4 µM] (inactive)
Cc1cccc(C(=O)NNC(=O)C(=O)NC(C)(C)C)c1,inactive,
O=C(NNC(=O)C1CC(c2cccnc2)=NO1)Nc1cccc(F)c1 (stereo unspecified),inactive,
C#CCCCO/N=C1/C[C@@H](O)[C@@H](O)[C@@H]2[C@@H]3C(=O)N([C@@H](C)c4ccccc4)C(=O)[C@H]3CC[C@@H]12,,-23.8% [at 11.4 µM] (inactive)

SMILES,AC50,"activity, negative = inhibition"
C=CCSc1nc(Oc2ccccc2)c2sccc2n1,8.91 µM (active),
CCC(NC(=O)C1(C)CC1(Br)Br)c1ccc(C)cc1 (stereo unspecified),5.01 µM (active),
CCN1CCN(C(=O)C2c3cc(OC)c(OC)cc3C(=O)N3CCc4ccccc4C23)CC1 (stereo unspecified),inactive,
Cc1noc(C)c1-c1nc(Nc2ccccc2)c2ccccc2n1,,2.16% [at 2.29 µM] (inactive)
COc1ccc(C2=Nc3cccc4cccc(c34)N2)cc1,inactive,
O=C(CSc1nnc(SCc2cccc3ccccc23)s1)c1ccc2c(c1)OCO2,4.47 µM (active),
N=C(N)SCCCN,,7.79% [at 11.4 µM] (inactive)
CC1(C)[C@@H]2CC[C@]1(CC(=O)O)[C@H](Cl)C2,,4.29% [at 11.4 µM] (inactive)
C#CCCCO/N=C1/C[C@@H](O)[C@@H](O)[C@@H]2[C@@H]3C(=O)N(Cc4ccccc4)C(=O)[C@H]3CC[C@@H]12,,-2.53% [at 11.4 µM] (inactive)
COC(=O)c1ccc(C2C(Oc3ccccc3)C(=O)N2CCc2ccc(OC)c(OC)c2)cc1 (stereo unspecified),inactive,
N=C(N)c1ccccc1,inactive,
N#CC1=C(N)OC2=C(CC/C2=C\c2ccccc2)C1c1ccccc1 (stereo unspecified),0.355 µM (active),
O=C(c1cnccn1)N1CCC[C@@]2(CCN(Cc3ccncc3)C2)C1,10 µM (active),
O=C(COc1ccc(-c2ccccc2)cc1)N/N=C/c1ccccc1Br,4.47 µM (active),
c1ccc(CNc2ccnc(-c3cccnc3)n2)cc1,,-12.1% [at 2.29 µM] (inactive)
C/C(=N\NC(=O)c1cccc(Cl)c1)c1cccc(NC(=O)C(C)C)c1,inactive,
COc1ccc2c(c1)c(CC(=O)N1CCOCC1)c(C)n2C(=O)c1ccc(Cl)cc1,inactive,
CN(C)C(=O)c1ccc(-c2nccc(-n3ccnc3)n2)cc1,,17.2% [at 2.29 µM] (inactive)
C[C@@]12CCC(=O)C=C1CC[C@H]1[C@@H]2[C@@H](O)C[C@]2(C)[C@@H]1CC[C@@]2(O)C(=O)COC(=O)C1CCCC1,,-1.4% [at 11.4 µM] (inactive)
CCOC(=O)c1ccc(NC(=O)C2(c3ccc(OC)cc3)CCOCC2)cc1,5.62 µM (active),
FC(F)(F)c1cc(CN2CCCC3(CCNCC3)C2)cc(C(F)(F)F)c1,inactive,
N#Cc1ccccc1-c1ccc2ncnc(N3CCNCC3)c2c1,,26.5% [at 2.29 µM] (inactive)
O=C(NOC(=O)c1cc(Br)ccc1Cl)c1cccs1,inactive,

SMILES,AC50,"activity, negative = inhibition"
O=C(O)[C@H](Cc1ccc(O)c([N+](=O)[O-])c1)N1C(=O)c2ccccc2C1=O,,0.788% [at 11.4 µM] (inactive)
CC(C)(C)C(=O)Nc1cccc(-c2nc3ccccc3c(=O)o2)c1,12.6 µM (active),
c1ccc2nc(-c3ccncc3)ccc2c1,5.01 µM (active),
Nc1nc(SCc2ccc([N+](=O)[O-])cc2)c2ncn([C@@H]3O[C@@H](CO)[C@@H](O)[C@H]3O)c2n1,inactive,
CN1CCN(CCCBr)CC1,,18% [at 11.4 µM] (inactive)
O=C(O)C(Cc1cccs1)C(=O)O,,-6.54% [at 11.4 µM] (inactive)
COc1ccc(O[C@H]2C=C[C@@H](c3ccccc3)O[C@@H]2CO/N=C(\C)CCN2CCc3nc(-c4ccccc4)c(-c4ccccc4)cc3C2)cc1,,-13.6% [at 11.4 µM] (inactive)
O=C(Nc1ccc2c(c1)nc1n2CCN(C2CCCCC2)C1)NC1CCCCC1,14.1 µM (active),
CSc1nc(C)cc(Nc2ccc(O)c(CN3CCOCC3)c2)n1,,-8.69% [at 11.4 µM] (inactive)
Clc1ccc(-c2nc3ncccn3c2Nc2ccc3c(c2)OCCO3)cc1,4.47 µM (active),
CCN(CC)CCNC(=O)c1cc(Cl)c(N)cc1OC,inactive,
COc1ccc(NC(=O)CN2CCN(CC(=O)Nc3ccccc3Cl)CC2)cc1,8.91 µM (active),
O=C(CCCCCn1c(=S)[nH]c2cc3c(cc2c1=O)OCO3)N1CCN(C2CCCCC2)CC1,1.12 µM (active),
N#Cc1cccc(NC(=O)N2CCC3(CC2)CCN(C(=O)c2csnn2)CC3)c1,inactive,
O=C(NC1CCCCC1)C(c1cccs1)N(C(=O)C(F)(F)F)c1ccccc1 (stereo unspecified),1.58 µM (active),
COC(=O)C1(C)C=C2C(=C(c3ccccc3)C(=O)C2C)CN1 (stereo unspecified),10 µM (active),
OCCN1CCN(CC/C=C2\c3ccccc3Sc3ccc(C(F)(F)F)cc32)CC1,inactive,
CCC(=O)Nc1ccc(/C(C)=N\NS(=O)(=O)c2ccc(C)cc2)cc1,2.24 µM (active),
COC(=O)c1ccc(CSc2nc3cc(Cl)ccc3s2)o1,3.55 µM (active),
Cc1ccc(-[n+]2cc(=O)o[nH]2)cc1,,2.87% [at 11.4 µM] (inactive)
Cc1sc(N)c(C(=O)c2cccc(C(F)(F)F)c2)c1C,inactive,
Fc1ccc(Nc2ncncc2-c2ccoc2)cc1,,-24.6% [at 2.29 µM] (inactive)
